Compound activity (PubChem BioAssay)
This is a sample that favours compounds with a hit; in the whole collection about 2.6% have one here.
PMP22 txn: modulates PMP22 transcription in S16 Schwann cells. S16 Pmp22-F2sN Schwann cells, FLuc/NLuc coincidence luminescence, 24 h. Potency, µM (series often up to 57.5 µM), for the others: at the highest dose activity change, negative = inhibition, usual class: inhibitors. 43,000 tested, 2% active; active means clear falling dose curves in both reporters; inconclusive means both reporters move, but less clearly or upward; inactive means either reporter flat; the % is the NLuc reporter signal; further: potency means the concentration at half of the fitted maximal effect; on the % scale 0 is the no-effect control and ±100 the full control effect
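Luminescent read-out of sequential FLuc and NLuc signals from a reporter embedded in the Pmp22 3' UTR of S16 Schwann cells, taken after 24 h compound exposure at 37C; compounds reducing both signals score as inhibitors of expression.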
SKOV3 invasion: ovarian cancer metastasis inhibition, 3D TME model. SKOV3ip1-GFP adhesion/invasion on 3D omental model, fluorescence. Potency, µM (highest dose often 45.8 µM), without a hit: at the top dose activity change, negative = inhibition, actives largely listed as inhibitors. 46,000 tested, 0.1% active. AID 1963576;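 further: potency means the concentration at half of the fitted maximal effect; plate controls were DMSO wells for no effect and tomatine positive control wells for full effect; nearly all actives have a fitted effect of over 65% in size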
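qHTS, 4-pt dose (0.36-46 umol/L); SKOV3ip1-GFP, 1,200 cells/well, no FBS; primary omental fibroblast/mesothelial co-culture 48 h pre-grown; 2 h RT + 16 h 37 C; PBS wash, 4% PFA; GFP count 488/509 nm.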
GALC G270D up: galactocerebrosidase G270D activity enhancement, cell-based. P54803. 145M-Twi-hGALC-G270D cells (Twitcher mouse brain line with human GALC G270D), HMU-beta-Gal fluorescence, 48 h. Potency, µM (highest dose often 57.5 µM), most hits filed as activators. 45,000 tested, 0.1% active; further: potency means the concentration at half of the fitted maximal effect; 0% is about no effect; nearly all actives have a fitted effect of over 65% in size
Target sequence (P54803 whole entry G286D): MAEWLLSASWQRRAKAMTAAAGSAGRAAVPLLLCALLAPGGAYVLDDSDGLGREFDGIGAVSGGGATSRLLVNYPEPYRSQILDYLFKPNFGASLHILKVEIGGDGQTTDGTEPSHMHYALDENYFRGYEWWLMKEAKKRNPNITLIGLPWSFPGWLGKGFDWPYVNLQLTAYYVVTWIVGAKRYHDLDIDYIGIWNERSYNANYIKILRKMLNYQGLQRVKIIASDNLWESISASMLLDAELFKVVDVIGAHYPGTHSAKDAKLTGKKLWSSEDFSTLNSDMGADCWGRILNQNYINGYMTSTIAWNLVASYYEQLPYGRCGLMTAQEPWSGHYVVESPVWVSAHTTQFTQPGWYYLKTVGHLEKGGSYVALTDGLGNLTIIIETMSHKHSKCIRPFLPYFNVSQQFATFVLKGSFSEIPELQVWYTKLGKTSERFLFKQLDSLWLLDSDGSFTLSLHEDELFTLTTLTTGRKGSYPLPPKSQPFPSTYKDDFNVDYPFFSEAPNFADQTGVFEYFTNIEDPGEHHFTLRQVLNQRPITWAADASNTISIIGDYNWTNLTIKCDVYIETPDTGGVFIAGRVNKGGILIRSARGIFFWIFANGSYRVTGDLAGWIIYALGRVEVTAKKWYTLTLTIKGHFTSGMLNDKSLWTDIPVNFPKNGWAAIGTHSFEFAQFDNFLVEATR
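Mutant human GALC (G270D), stably expressed in a Twitcher mouse brain cell line lacking endogenous GALC, is measured in live-treated cells via 6-hexadecanoylamino-4-methylumbelliferyl-β-galactoside hydrolysis (0.1 mM final, pH 5.2) with fluorescent detection.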
S16 F2sN tox: toxic to S16 Pmp22-F2sN Schwann cells; S16 Pmp22-F2sN Schwann cells (luciferase reporters placed in the Pmp22 gene) viability, CellTiter-Glo, 24 h; Potency, µM (doses to about 57.5 µM), without a hit: at the highest dose activity change, negative = cytotoxicity, actives largely listed as cytotoxic; 43,000 tested, 0.48% active; AID 1508642; further: potency means the concentration at half of the fitted maximal effect; on the % scale 0 is the no-effect control and ±100 the full control effect; nearly all actives have a fitted effect of over 65% in size
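S16 Schwann cells carrying the Pmp22-F2sN reporter, seeded in 1536-well format, were exposed to library compounds for 24 h at 37C. Viability was read as CellTiter-Glo luminescence after 15 min at room temperature.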
mTORC1 inh: reduces mTORC1 signaling in Tsc2 and p53 null MEF cells; Tsc2-/- p53-/- MEF, phospho-rpS6 immunofluorescence/PI, 24 h; Potency, µM (titrated, usually from 38.3 µM), for the others: top-dose activity change, negative = inhibition, actives largely listed as inhibitors; 44,000 tested, 0.78% active;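 further: potency means the concentration at half of the fitted maximal effect; plate controls were DMSO for no effect and rapamycin for full effect; nearly all actives have a fitted effect of over 50% in size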
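Tsc2-/-, p53-/- mouse embryonic fibroblasts (empty-vector line) exposed to compound 24 hrs at 37 C, fixed, immunostained for phospho-rpS6 and counterstained with propidium iodide. Acumen laser scanning gives % positive cells from Alexa 488/PI ratio, thresholded using 7.5 nM rapamycin; PI count gives viability.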
NLuc sat counter: inhibits NanoLuc at saturating substrate, PMP22 counter-screen; shares compounds with PMP22 txn; Secreted NLuc enzyme (filtered S16 cell medium), Nano-Glo luminescence; Potency, µM (highest dose often 57.5 µM), for the others: at the top dose activity change, negative = inhibition, most hits filed as inhibitors; 690 tested, 4% active; further: potency means the concentration at half of the fitted maximal effect; on the % scale 0 is the no-effect control and ±100 the full control effect
NLuc Km ctr: inhibits NanoLuc under Km conditions, PMP22 counter-screen; shares compounds with PMP22 txn; secreted NLuc enzyme, coelenterazine luminescence, Km conditions; Potency, µM (series often up to 57.5 µM), for inactives: at the highest dose activity change, negative = inhibition, most hits filed as inhibitors; 690 tested, 5% active; AID 1508639; further: potency means the concentration at half of the fitted maximal effect; on the % scale 0 is the no-effect control and ±100 the full control effect
FLuc ctr PMP22: firefly luciferase enzyme inhibition artifact for PMP22 screen; shares compounds with PMP22 txn; purified P. pyralis FLuc, luminescence, 10 min; 690 tested, under 10 active; AID 1508640; Potency, µM (highest dose often 57.5 µM), for inactives: at the highest dose activity, negative = inhibition, actives largely listed as inhibitors; further: % of control where 0% means no effect
S16 F2sN tox cnf: S16 Schwann cell cytotoxicity, confirmatory; shares compounds with PMP22 txn; S16 Schwann cells viability, CellTiter-Glo ATP luminescence, 24 h; Potency, µM (doses to about 57.5 µM), for the others: at the highest dose activity change, negative = viability loss, usual class: cytotoxic; 690 tested, 7% active; AID 1508641; further: potency means the concentration at half of the fitted maximal effect; on the % scale 0 is the no-effect control and ±100 the full control effect
PMP22 txn conf: PMP22 transcription modulation, confirmatory | AID 1508646 | S16 Schwann cells Pmp22-F2sN, dual luciferase, 24 h | Potency, µM (series often up to 57.5 µM), without a hit: top-dose activity change, negative = inhibition, most hits filed as inhibitors | 690 tested, 22% active | shares compounds with PMP22 txn; active means clear falling dose curves in both reporters; inconclusive means both reporters move, but less clearly or upward; inactive means either reporter flat; the % is the FLuc reporter signal; further: potency means the concentration at half of the fitted maximal effect
PMP22 HiBiT cnf: confirmation of modulators of rat PMP22 protein expression | shares compounds with PMP22 txn | S16 Schwann cells Pmp22-HiBiT, luminescence, 48 h | Potency, µM (highest dose often 27.9 µM), for the others: top-dose activity change, negative = inhibition, hits mostly inhibitors | 95 tested, under 10 active
* hit, by the source's call; i = inactive; ? = inconclusive; nt = no result given; [ ] = dose if it differs, or a comment. Unless noted, the call rests on the fitted dose curve; in most records, active means well fitted curve in the direction sought with a large enough effect; inconclusive means small, poorly fitted or top-dose-only effect, or another doubt; inactive means no such curve, though single readings can be large; an effect the other way counts as inactive or inconclusive.

SMILES	PMP22 txn	SKOV3 invasion	GALC G270D up	S16 F2sN tox	mTORC1 inh	NLuc sat counter	NLuc Km ctr	FLuc ctr PMP22	S16 F2sN tox cnf	PMP22 txn conf	others
CC(NC(=O)c1cccc(Nc2nc3ccccc3n3nnnc23)c1)c1ccccc1 (centres undefined)	11µM*	-8%	i	?	-15%	-1%	5%	4%	17µM*	?
CCOc1ccc(C(=O)Nc2ccc3nc(SCCOc4ccccc4)sc3c2)cc1	11µM*	4%	i	10%	-4%	-2%	2%	4%	-11%	-40%
c1ccc(CNc2nc3ccccc3c3nc(-c4ccccc4)nn23)cc1	-16%	1%	i	20%	-12%	nt	nt	nt	nt	nt
CSc1ccc(CCNC(=O)c2c(C)nn(-c3ccc(F)cc3)c2-n2cccc2)cc1	15µM*	6%	i	-13%	0%	-13%	4%	-12%	-15%	?
CC(=O)Nc1ccc(NS(=O)(=O)c2cc(Br)cc3c2N(C(=O)C2CC2)CC3)cc1	-15%	0%	i	4%	-11%	nt	nt	nt	nt	nt
CCc1ccc(-n2c(SCc3cccc(F)c3)nc3[nH]ncc3c2=O)cc1	16µM*	7%	i	?	-6%	-18%	?	-3%	?	?
COc1ccc(CCNc2nc3c(c(=O)n(C)c(=O)n3C)n2Cc2ccc(F)cc2)cc1OC	10µM*	?	i	?	-18%	?	?	10%	-23%	-26%
CCOc1ccccc1CNC(=O)CCn1c(=O)c2cccn2c2ccc(F)cc21	14µM*	1%	i	6%	?	1%	1%	0%	-2%	?
Cn1cc(-c2[nH]c3cc(NC(=O)[C@H](N)C4CCCCC4)cc4c3c2C=NNC4=O)cn1	nt	22%	nt	nt	nt	nt	nt	nt	nt	nt
CCOc1ccc(C(=O)N2CCc3cc(OC)c(OC)cc3C2COc2ccc3c(C)cc(=O)oc3c2)cc1OCC (centres undefined)	13µM*	-2%	i	-2%	-2%	-7%	5%	5%	1%	-34%
